Screening results (PubChem BioAssay)
TDP1 cell CPT – qHTS for Inhibitors of human tyrosyl-DNA phosphodiesterase 1 (TDP1): qHTS in cells in presence of CPT; Potency, µM (doses to about 46.2 µM), without a hit: at the top dose activity change, negative = growth inhibition, usual class: inhibitors; chicken DT40 Tdp1-/-;hTDP1 cells + 20 nM CPT, ATP luminescence, 48 h; hit rate 12% among 420,000; AID 686979, 2013; also: nearly all actives have a fitted effect of over 55% in size
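Cell growth measured by CellTiter-Glo luminescence after a minimum 48 h, 37 C compound exposure with 20 nM CPT in Tdp1-knockout DT40 cells stably expressing hTDP1, seeded 400/well; qHTS titration format.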
RORgamma inh – qHTS for inhibitors of ROR gamma transcriptional activity; AID 2551, 2010; Nuclear receptor ROR-gamma (Mus musculus), P51450; Potency, µM (titrated, usually from 53.6 µM), for the others: top-dose activity change, negative = inhibition, most hits filed as inhibitors; Drosophila S2 Gal4-RORgamma UAS-luciferase reporter, 20 h; hit rate 5.4% among 310,000; also: nearly all actives have a fitted effect of over 60% in size
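Drosophila S2 cells stably expressing Gal4-DBD/mouse RORγ fusion under metallothionein promoter plus UAS-luciferase; compound 1 h, then 700 uM CuSO4 induction for 20 h at ambient temperature; inhibition read as reduced luminescence.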
TDP1 block – qHTS Assay for Inhibitors of Tyrosyl-DNA Phosphodiesterase (TDP1); recombinant TDP1, AlphaScreen DNA substrate cleavage; Potency, µM (top dose mostly 130 µM), for inactives: at the highest dose activity change, negative = inhibition, usual class: inhibitors; hit rate 0.28% among 350,000; also: nearly all actives have a fitted effect of over 40% in size
Target sequence (Q9NUW8 whole entry, looked up): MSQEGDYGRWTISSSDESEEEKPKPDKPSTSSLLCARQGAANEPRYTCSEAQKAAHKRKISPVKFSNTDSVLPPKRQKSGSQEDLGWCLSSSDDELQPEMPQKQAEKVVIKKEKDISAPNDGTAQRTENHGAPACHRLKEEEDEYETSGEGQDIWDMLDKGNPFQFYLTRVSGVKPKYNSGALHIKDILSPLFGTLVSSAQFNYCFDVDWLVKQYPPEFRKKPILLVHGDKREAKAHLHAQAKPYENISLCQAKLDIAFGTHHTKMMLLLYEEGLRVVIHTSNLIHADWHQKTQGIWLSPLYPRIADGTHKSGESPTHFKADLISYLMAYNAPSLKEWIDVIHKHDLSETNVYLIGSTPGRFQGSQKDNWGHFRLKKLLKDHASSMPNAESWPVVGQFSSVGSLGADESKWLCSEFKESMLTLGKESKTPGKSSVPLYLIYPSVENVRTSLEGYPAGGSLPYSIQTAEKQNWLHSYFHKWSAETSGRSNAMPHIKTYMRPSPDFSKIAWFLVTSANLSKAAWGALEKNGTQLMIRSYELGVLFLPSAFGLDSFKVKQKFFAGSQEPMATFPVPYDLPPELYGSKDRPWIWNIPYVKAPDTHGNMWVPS
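Recombinant human Tdp1 (E. coli-expressed, 1 nM final) preincubated with compounds 15 min at room temperature, then 5'-biotin/3'-phosphotyrosine-FITC DNA substrate (15 nM final) added for 5 min. AlphaScreen beads (10 ug/ml final) added 10 min; cleavage lowers signal.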
TDP1 cell noCPT – qHTS for Inhibitors of human tyrosyl-DNA phosphodiesterase 1 (TDP1): qHTS in cells in absence of CPT. DT40 Tdp1-/- hTDP1 cells, no CPT, ATP luminescence, 48 h. Potency, µM (series often up to 46.2 µM), for inactives: at the highest dose activity change, negative = growth inhibition, actives largely listed as inhibitors. hit rate 15% among 420,000. AID 686978, 2013; also: nearly all actives have a fitted effect of over 55% in size
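DT40 Tdp1-/-;hTDP1 cells, no CPT (DMSO vehicle only), 400 cells/well; compounds pin-transferred; ≥48 hr, 37 °C; CellTiter-Glo 30 min RT dark, luminescence read.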
Gal4-VP16 FLuc – VP16 counterscreen qHTS for inhibitors of ROR gamma transcriptional activity; Drosophila S2 Gal4-VP16 UAS-luciferase, luminescence, 20 h; Potency, µM (titrated, usually from 53.6 µM), for the others: top-dose activity, negative = inhibition, hits mostly inhibitors; hit rate 3.5% among 310,000;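 also: Gal4-VP16 expression switched on by copper sulfate through the metallothionein promoter; nearly all actives have a fitted effect of over 50% in size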
An asterisk follows results filed as active; u = inconclusive; x = no result shown; [ ] = another dose, or the depositor's remark. Only some compounds are listed: those with a hit (about 19% of all), similar ones and a draw of the others. Calls follow the shape of the dose curve; as a rule, active = well fitted curve in the direction sought with a large enough effect; inconclusive = small, poorly fitted or top-dose-only effect, or another doubt; inactive = no such curve, though single readings can be large; an effect the other way counts as inactive or inconclusive. % is scaled to controls: 0 for no effect and ±100 for the full control effect; potency is read from the fitted curve at half-maximal effect.

SMILES | TDP1 cell CPT | RORgamma inh | TDP1 block | TDP1 cell noCPT | Gal4-VP16 FLuc
c1ccc(CCCCN2C(Nc3ccccc3)=NC[C@@H]2Cc2ccccc2)cc1 | u | x | -4% | 23µM* | x
O=C(C[C@H]1C/C=C\CC[C@H](Cc2ccc(F)cc2)C(=O)O[C@H](c2ccccc2)CNC1=O)N[C@H](CO)Cc1ccccc1 | 13µM* | x | -2% | 13µM* | x
CCOC(=O)c1sc(=NC(=O)c2ccco2)n(C)c1C | 6% | -18% | 0% | -15% | 3%
CCOc1ncccc1C(=O)Nc1ccc(C)c(S(=O)(=O)N2CCCCCC2)c1 | 18µM* | x | -5% | u | x
O=C(NC1CCCC1)C(c1ccc(Cl)cc1)N1CCc2ccccc21 (configuration not stated) | -13% | -21% | -1% | -10% | 1%
O=C1C(Nc2ccccc2)=C(NS(=O)(=O)c2ccccc2)C(=O)c2ccccc21 | -29% | -36% | 0% | u | -23%
Cc1ccc(S(=O)(=O)N2CCN(C(=O)CSC(=S)N3CCCC3)CC2)c(C)c1 | 5.2µM* | x | 0%[56.1 µM] | 3.3µM* | x
O=C(Nc1cccc(C(F)(F)F)c1)c1cc2nc(-c3ccco3)cc(C(F)(F)Cl)n2n1 | -27% | x | 2% | -25% | x
Cc1ccc(-c2csc(-c3c[nH]c4ccccc34)n2)c(C)c1 | u | 10% | 8% | u | -18%
CCn1c(/C=N/c2nc3ccccc3n2C)nc2ccccc21 | -3% | 13µM* | 5% | -12% | u
Cc1ncc(CO)c(/C=N/NC(=O)c2cc(Br)ccc2O)c1O | 16µM* | -42% | 9% | 16µM* | -8%
CC(=O)N1CCCc2cc(S(=O)(=O)Nc3ccc4c(c3)OCO4)ccc21 | -21% | 29% | 1% | -27% | -18%
CC(NC(=S)Nc1ccc(Cl)cc1Cl)C(c1cccs1)N1CCCC1 (configuration not stated) | u | 11µM* | 6% | u | u
COc1ccc(-c2cnnn2-c2ccc(NC(=O)c3ccc(S(=O)(=O)N4CCCCC4)cc3)cc2)cc1 | u | 15% | 8% | u | -7%
COc1ccc(Cl)cc1NC(=O)c1c(NCc2ccc(C)o2)sc2c1CCC(C)C2 (configuration not stated) | u | x | 4% | 16µM* | x
CN(C)c1nc(NCc2ccccc2)nc(N/N=C/c2ccc(Br)cc2)n1 | -9% | 2.8µM* | -3% | -14% | 13µM*
O=C(NCc1ccco1)c1ccc2c(c1)N(Cc1cccc(Cl)c1)C(=O)c1ccccc1S2(=O)=O | u | x | 4% | u | x
CN(C)CCCCCCNc1nccc(N2CCN(C)CC2)n1 | 10µM* | x | x | 20µM* | x
COc1ccc(C(=O)NC(=S)N2CCNC(=O)C2)cc1Br | -12% | 16µM* | 3% | -5% | u
CCOC(=O)N1CCC(NC(=O)CC2C(=O)NCCN2Cc2ccccc2F)CC1 (configuration not stated) | 10% | 3% | 0% | 14% | -9%
CCOc1ccc(CNC(=O)c2ccc(Sc3ccc(Cl)cc3)c(NC(C)=O)c2)cc1 | 23µM* | 0% | 8% | 18µM* | 2%
O=C(Nc1ccc(Br)cc1)c1cccc(OC(=S)N2CCOCC2)c1 | u | u | x | u | -6%
Cc1nc2ccccc2c2oc(C(=O)N3CC(C)CC(C)C3)cc12 (configuration not stated) | u | -18% | 4% | u | -6%
O=C(CSc1cccc[n+]1[O-])Nc1ccccc1Oc1ccccc1 | 0.92µM* | 6.3µM* | 0% | 1.5µM* | 7.9µM*
CC(=O)c1cc(-c2ccccc2)n(CCC(=O)NCCc2ccccc2)c1C | u | x | 9% | u | x
SMILES | TDP1 cell CPT | RORgamma inh | TDP1 block | TDP1 cell noCPT | Gal4-VP16 FLuc
O=C(CS(=O)(=O)c1ccccc1)Nc1nnc(C(F)(F)F)s1 | 0% | -37% | 8% | -19% | 12%
CC(C)CNC(=O)C1(C)CCCN1C(=O)C(C)(C)Oc1ccc(Cl)cc1 (configuration not stated) | u | x | x | 16µM* | x
COc1ccc(CC(=O)N2CCc3cc(OC)c(OC)cc3C2COc2ccc3c(C)cc(=O)oc3c2)cc1OC (configuration not stated) | 2% | x | 3% | -3% | x
Cc1ccc(S(=O)(=O)/N=C(/NC(=S)Nc2cccc(C)c2)c2ccccc2)cc1 | u | u | 2% | u | 13µM*
CC(=O)Nc1ccc(NC(=O)CSc2ccc(-c3sc(C)nc3C)nn2)cc1 | -22% | -15% | 2% | u | -6%
Cn1cccc1CC(=O)NNC(=O)Nc1ccc(F)cc1 | -5% | -6% | 2% | 1% | -9%
COC(=O)[C@H](C)[C@H](CC(C)C)NC(=O)[C@H](C)[C@H](CC(C)C)NC(=O)c1ccccn1 | x | 14% | 7% | x | 3%
O=C1CCN(Cc2ccccc2)C(=O)N1c1ccccc1 | -5% | -12% | -4% | 1% | 0%
O=C1/C(=C/c2cccnc2)CC/C1=C\c1cccnc1 | u | 1% | 6% | u | -18%
CCCc1nc(SCC(=O)N2CCC(C)CC2)c2c(=O)n(C)c(=O)n(C)c2n1 | 16µM* | 9% | -2% | 12µM* | 1%
CC(C)C[C@H](NC(=O)N1CC(=O)Nc2ccccc21)C(=O)N1CCC[C@H]1C(=O)O | 7% | -21% | x | -5% | -1%
CCCNC(=O)CN1C(=O)c2c(c3ccccc3n2C)C1c1ccc(OC)cc1 (configuration not stated) | u | x | 3% | 13µM* | x
CCOc1ccc(NC(=O)c2nc(S(=O)(=O)Cc3ccccc3)ncc2Cl)cc1 | 0.32µM* | x | x | 0.4µM* | x
Cc1ccc(Sc2cc(C)nc(-c3ccccn3)n2)cc1 | 6.5µM* | 0.35µM* | x | 10µM* | 3.2µM*
COc1ccc(OC)c(CNS(=O)(=O)c2cc(-c3cc(C)no3)ccc2OC)c1 | -12% | -9% | 2% | -14% | -23%
Cc1ccc2c(Cl)cc(Cl)c(OCC(=O)Nc3cccc(S(N)(=O)=O)c3)c2n1 | -11% | 14µM* | 1% | -18% | u
COc1cccc(OC)c1C(=O)NCCc1sc(-c2cccc(F)c2)nc1C | u | x | 3% | u | x
